Consider 34 compounds from the supplement of paper PMC7695840.

Molecules are shown by their SMILES. Structures can show the parent of a compound that is named as a salt.

The subject of assay [1] is Staphylococcus aureus MW2 delta-mecA (mecA-). Nature of the assay: normalized GFP fluorescence (growth of mecA- strain) (fraction of control range); higher = more growth of mecA- strain. The conditions noted are these: compound concentration: 150 uM; cefoxitin: subinhibitory; fluorescent label: GFP. In short, it runs like this: (§1)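 Two pre-induced S. aureus MW2 strains, one with the gene labeled by DsRed and one lacking it labeled by GFP, were mixed 1:1 in LB with a subinhibitory antibiotic dose set daily. The mix went at 5 µL/well onto 150 μM compound (1.5% DMSO) in 1536-well plates, single replicate, and grew unshaken 20 h at 37 °C, 90% humidity. DsRed (540/590) and GFP (485/520) values were scaled per plate between single-strain control medians, and plates with high untreated ratios or rows with DsRed/GFP >10 were left out.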

In assay [2] the test system is Staphylococcus aureus MW2 (mecA+). Nature of the assay: normalized DsRed fluorescence (growth of mecA+ strain) (fraction of control range); higher = more growth of mecA+ strain. The following applies: compound concentration: 150 uM; cefoxitin: subinhibitory; fluorescent label: DsRed. The essentials:
as §1

As for `CC(C)C(=O)Oc1ccc(CO)cc1[C@H](CCN(C(C)C)C(C)C)c1ccccc1` [Fesoterodine fumarate (Toviaz)], the “normalized GFP fluorescence” value in assay [1] worked out at 0.00662. Besides, the “normalized DsRed fluorescence” value in assay [2] was determined as 1.38.

Turning to `CC1=C(C(=O)O)N2C(=O)[C@@H](NC(=O)[C@H](N)c3ccccc3)[C@H]2SC1`, the “normalized GFP fluorescence” value in assay [1] was 0.18. Besides, in assay [2], the “normalized DsRed fluorescence” value was determined as 1.02.

For `NC[C@@H]1O[C@H](O[C@H]2[C@@H](O)[C@H](O[C@@H]3[C@@H](O)[C@H](N)C[C@H](N)[C@H]3O[C@H]3O[C@H](CN)[C@@H](O)[C@H](O)[C@H]3N)O[C@@H]2CO)[C@H](N)[C@@H](O)[C@@H]1O`, the “normalized GFP fluorescence” value in assay [1] was 0.217. Besides, the “normalized DsRed fluorescence” value in assay [2] is 0.718.

For the compound `CN1CCN(C2=Nc3cc(Cl)ccc3Nc3ccccc32)CC1` [Clozapine (Clozaril)], the “normalized GFP fluorescence” value in assay [1] came out at 0.0909. For the same compound, in assay [2], the “normalized DsRed fluorescence” value is 1.01.

Turning to `CN1CCCC(n2nc(Cc3ccc(Cl)cc3)c3ccccc3c2=O)CC1` (stereo not drawn) [Azelastine hydrochloride (Astelin)], the “normalized GFP fluorescence” value in assay [1] was 0.112. Further, in assay [2], the “normalized DsRed fluorescence” value came out at 1.13.

Take `CCOC(=O)c1ncn2c1CN(C)C(=O)c1cc(F)ccc1-2`: the “normalized GFP fluorescence” value in assay [1] is 0.408. In addition, in assay [2], the “normalized DsRed fluorescence” value turned out to be 0.611.

Regarding `CN(C)c1cc(NC(=O)CNC(C)(C)C)c(O)c2c1C[C@H]1C[C@H]3[C@H](N(C)C)C(O)=C(C(N)=O)C(=O)[C@@]3(O)C(O)=C1C2=O` [Tigecycline], in assay [1], the “normalized GFP fluorescence” value was determined as 0.473. For the same compound, the “normalized DsRed fluorescence” value in assay [2] was found to be 0.779.

`CC/C(=C(/CC)c1ccc(O)cc1)c1ccc(O)cc1`: the “normalized GFP fluorescence” value in assay [1] is 0.0115. The “normalized DsRed fluorescence” value in assay [2] was found to be 0.065.

`Cc1cn([C@H]2C[C@H](N=[N+]=[N-])[C@@H](CO)O2)c(=O)[nH]c1=O`: in assay [1], the “normalized GFP fluorescence” value is 0.317. For the same compound, the “normalized DsRed fluorescence” value in assay [2] is 0.887.

On to `COc1ccc2c(c1)C(=O)N(CCc1ccc(S(=O)(=O)NC(=O)NC3CCCCC3)cc1)C(=O)C2(C)C` [Gliquidone], for which the “normalized GFP fluorescence” value in assay [1] worked out at 0.017. In addition, the “normalized DsRed fluorescence” value in assay [2] worked out at 0.134.

`CC[N+](CC)(CC)CCOc1cccc(OCC[N+](CC)(CC)CC)c1OCC[N+](CC)(CC)CC`: the “normalized GFP fluorescence” value in assay [1] amounted to 0.163. Further, in assay [2], the “normalized DsRed fluorescence” value is 0.336.

Turning to `CCCCNc1cc(C(=O)O)cc(S(N)(=O)=O)c1Oc1ccccc1`, the “normalized GFP fluorescence” value in assay [1] worked out at 0.446. Further, in assay [2], the “normalized DsRed fluorescence” value worked out at 0.877.

In the case of `CC(C)NCC(O)COc1cccc2[nH]ccc12` (stereo not drawn), the “normalized GFP fluorescence” value in assay [1] turned out to be 0.242. Also, the “normalized DsRed fluorescence” value in assay [2] is 1.01.

Regarding `Cc1nc(-c2ccc(OCC(C)C)c(C#N)c2)sc1C(=O)O` [Febuxostat (Uloric)], the “normalized GFP fluorescence” value in assay [1] was found to be 0.0973. For the same compound, in assay [2], the “normalized DsRed fluorescence” value is 0.396.

In the case of `Oc1ccc(OCc2ccccc2)cc1`, in assay [1], the “normalized GFP fluorescence” value is 0.0954. For the same compound, the “normalized DsRed fluorescence” value in assay [2] is 0.522.

Regarding `c1cc(CN2CCCNCCNCCCNCC2)ccc1CN1CCCNCCNCCCNCC1` [Plerixafor], the “normalized GFP fluorescence” value in assay [1] turned out to be 0.396. Besides, the “normalized DsRed fluorescence” value in assay [2] is 0.938.

For the compound `Nc1nc2ccc(OC(F)(F)F)cc2s1`, the “normalized GFP fluorescence” value in assay [1] turned out to be 0.622. In assay [2], the “normalized DsRed fluorescence” value came out at 0.37.

With `CN(C)C(=N)NC(=N)N`, the “normalized GFP fluorescence” value in assay [1] stood at 0.544. The “normalized DsRed fluorescence” value in assay [2] was determined as 0.887.

With `CC(=O)Nc1cccc(-n2c(=O)n(C3CC3)c(=O)c3c(Nc4ccc(I)cc4F)n(C)c(=O)c(C)c32)c1`, in assay [1], the “normalized GFP fluorescence” value turned out to be 0.179. Moreover, the “normalized DsRed fluorescence” value in assay [2] stood at 1.12.

As for `O=C(c1ccc(OCCN2CCCCC2)cc1)c1c(-c2ccc(O)cc2)sc2cc(O)ccc12`, the “normalized GFP fluorescence” value in assay [1] is -0.00866. The “normalized DsRed fluorescence” value in assay [2] worked out at 0.747.

With `CN(C)CCCOc1nn(Cc2ccccc2)c2ccccc12`, the “normalized GFP fluorescence” value in assay [1] is 0.19. Moreover, the “normalized DsRed fluorescence” value in assay [2] is 1.11.

Consider `CCOC(=O)[C@H](CCc1ccccc1)N[C@@H](C)C(=O)N1[C@H](C(=O)O)C[C@H]2CCCC[C@@H]21`, for which the “normalized GFP fluorescence” value in assay [1] came to 0.598. Besides, the “normalized DsRed fluorescence” value in assay [2] stood at 0.51.

Turning to `COC(=O)C1=C(C)NC(C)=C(C(=O)OC)C1c1ccccc1[N+](=O)[O-]`, the “normalized GFP fluorescence” value in assay [1] was found to be 0.0465. Besides, the “normalized DsRed fluorescence” value in assay [2] was found to be 0.832.

On to `CCC(CC)[C@H](NC(C)=O)[C@@H]1[C@H](O)[C@@H](C(=O)O)C[C@H]1NC(=N)N` [Peramivir Trihydrate], for which the “normalized GFP fluorescence” value in assay [1] turned out to be 0.634. Besides, the “normalized DsRed fluorescence” value in assay [2] is 0.659.

On to `CN1C2=CC(=O)/C(=N\NC(N)=O)C=C2CC1S(=O)(=O)O` (stereo not drawn) [Carbazochrome sodium sulfonate], for which the “normalized GFP fluorescence” value in assay [1] was 0.171. In assay [2], the “normalized DsRed fluorescence” value came to 0.676.

For `CC(=O)OCC(=O)[C@@]1(O)CC[C@H]2[C@@H]3CCC4=CC(=O)CC[C@]4(C)[C@H]3C(=O)C[C@@]21C`, in assay [1], the “normalized GFP fluorescence” value worked out at 0.843. In addition, the “normalized DsRed fluorescence” value in assay [2] is 0.634.

As for `CCCCOc1ccc(C(=O)CCN2CCCCC2)cc1`, the “normalized GFP fluorescence” value in assay [1] worked out at 0.00391. Also, the “normalized DsRed fluorescence” value in assay [2] is 0.36.

Consider `C=C[C@H]1CN2CC[C@H]1C[C@H]2[C@H](O)c1ccnc2ccc(OC)cc12`, for which the “normalized GFP fluorescence” value in assay [1] turned out to be 0.628. Besides, the “normalized DsRed fluorescence” value in assay [2] worked out at 0.748.

Turning to `N[C@@H](Cc1c[nH]c2ccccc12)C(=O)O`, the “normalized GFP fluorescence” value in assay [1] was 0.368. Further, the “normalized DsRed fluorescence” value in assay [2] came out at 0.604.

Consider `CCN(CC)C(=O)N1CCN(C)CC1`, for which, in assay [1], the “normalized GFP fluorescence” value was determined as 0.599. Further, the “normalized DsRed fluorescence” value in assay [2] came to 0.455.

Regarding `O=c1[nH]cnc2c1ncn2[C@H]1CC[C@@H](CO)O1` [Didanosine (Videx)], in assay [1], the “normalized GFP fluorescence” value worked out at 0.446. The “normalized DsRed fluorescence” value in assay [2] is 0.652.

Regarding `CS(=O)(=O)c1ccc(C2=C(c3ccccc3)C(=O)OC2)cc1`, the “normalized GFP fluorescence” value in assay [1] was 0.195. For the same compound, the “normalized DsRed fluorescence” value in assay [2] stood at 0.89.

For the compound `Cc1ccc(NC(=O)c2ccc(CN3CCN(C)CC3)cc2)cc1Nc1nccc(-c2cccnc2)n1` [Imatinib Mesylate], the “normalized GFP fluorescence” value in assay [1] was determined as 0.184. For the same compound, in assay [2], the “normalized DsRed fluorescence” value was 0.918.

With `N[C@@H](CC(=O)N1CCn2c(nnc2C(F)(F)F)C1)Cc1cc(F)c(F)cc1F`, in assay [1], the “normalized GFP fluorescence” value came to 0.306. In assay [2], the “normalized DsRed fluorescence” value came out at 0.577.
